# Experimental data published in PubChem BioAssay AID1159580 (chemical genetic matrix, 2015).
# The whole screen tested about 5,500 compounds, of which about 2,000 (36%) were called active. Not shown: some 18% with an inconclusive outcome. Some of the results follow. Unmarked numbers belong to inactive results. Cut-off read from the data, not from the text of the source: active = normalized growth mostly below about 0.91 (no sharp cut-off); inconclusive = no clear call, values can overlap the other calls; inactive = mostly above about 0.92.
# Experiment: chemical genetic growth profiling, strain panel (AID 1159580);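 note: tested at 20 µM; growth read once vehicle control cultures reached saturation at 30 °C; 1 = growth at the plate median or of vehicle wells; lower values mean less growth of the strain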
# Conditions: S. cerevisiae deletion strains, growth OD
# [1] = locus YDL101C, strain DUN1, hits give low values
# [2] = locus YHR030C, strain SLT2, hits give low values
smiles,measurement,setting,value
Cc1nn(C)c(C(=O)Sc2ccc(OC(F)(F)F)cc2)c1[N+](=O)[O-],normalized growth,"locus YAR019C, strain CDC15, hits give low values",0.977
same,normalized growth,"locus YBL105C, strain PKC1, hits give low values",0.974
same,normalized growth,"locus YBR135W, strain CKS1, hits give low values",0.969
same,normalized growth,"locus YBR136W, strain MEC1, hits give low values",0.984
same,normalized growth,"locus YBR160W, strain CDC28, hits give low values",0.977
same,normalized growth,"locus YDL017W, strain CDC7, hits give low values",0.977
same,normalized growth,"locus YDL028C, strain MPS1, hits give low values",0.985
same,normalized growth,[1],0.978
same,normalized growth,"locus YDL108W, strain KIN28, hits give low values",0.98
same,normalized growth,"locus YDL132W, strain cdc53, hits give low values",0.952
same,normalized growth,"locus YDL214C, strain PRR2, hits give low values",0.946
same,normalized growth,"locus YDR052C, strain DBF4, hits give low values",0.983
same,normalized growth,"locus YDR054C, strain cdc34, hits give low values",0.952
same,normalized growth,"locus YDR226W, strain ADK1, hits give low values",0.982
same,normalized growth,"locus YDR477W, strain SNF1, hits give low values",0.993
same,normalized growth,"locus YER123W, strain YCK3, hits give low values",0.895
same,normalized growth,"locus YER133W, strain GLC7, hits give low values",1
same,normalized growth,"locus YFL009W, strain cdc4, hits give low values",0.965
same,normalized growth,"locus YFL029C, strain CAK1, hits give low values",0.978
same,normalized growth,"locus YFR003C, strain YPI1, hits give low values",0.978
same,normalized growth,"locus YFR019W, strain FAB1, hits give low values",0.972
same,normalized growth,"locus YFR028C, strain CDC14, hits give low values",0.987
same,normalized growth,"locus YGR040W, strain KSS1, hits give low values",1.03
same,normalized growth,"locus YGR052W, strain FMP48, hits give low values",0.988
same,normalized growth,"locus YGR092W, strain DBF2, hits give low values",0.939
same,normalized growth,[2],1.25 [resistant] (active)
same,normalized growth,"locus YHR079C, strain IRE1, hits give low values",0.977
same,normalized growth,"locus YHR082C, strain KSP1, hits give low values",0.947
same,normalized growth,"locus YHR205W, strain SCH9, hits give low values",0.611
same,normalized growth,"locus YIL147C, strain SLN1, hits give low values",0.985
same,normalized growth,"locus YJL095W, strain BCK1, hits give low values",0.947
same,normalized growth,"locus YJL128C, strain PBS2, hits give low values",0.87
same,normalized growth,"locus YJL157C, strain FAR1, hits give low values",0.978
same,normalized growth,"locus YJR016C, strain ILV3, hits give low values",0.977
same,normalized growth,"locus YJR066W, strain TOR1 (second series), hits give low values",1.02
same,normalized growth,"locus YJR066W, strain TOR1, hits give low values",0.936
same,normalized growth,"locus YKL048C, strain ELM1, hits give low values",0.989
same,normalized growth,"locus YKL067W, strain YNK1, hits give low values",0.96
same,normalized growth,"locus YKL101W, strain HSL1, hits give low values",0.985
same,normalized growth,"locus YKL193C, strain SDS22, hits give low values",0.975
same,normalized growth,"locus YKL203C, strain TOR2, hits give low values",1.13
same,normalized growth,"locus YLR113W, strain HOG1, hits give low values",0.834 (active)
same,normalized growth,"locus YLR133W, strain CKI1, hits give low values",0.949
same,normalized growth,"locus YLR403W, strain SFP1, hits give low values",0.99
same,normalized growth,"locus YML070W, strain DAK1, hits give low values",0.959
same,normalized growth,"locus YMR001C, strain CDC5, hits give low values",0.979
same,normalized growth,"locus YMR205C, strain PFK2 (second series), hits give low values",0.965
same,normalized growth,"locus YMR277W, strain FCP1, hits give low values",0.968
same,normalized growth,"locus YNL006W, strain LST8, hits give low values",0.974
same,normalized growth,"locus YNL020C, strain ARK1, hits give low values",0.95
same,normalized growth,"locus YNL161W, strain CBK1, hits give low values",0.98
same,normalized growth,"locus YNL183C, strain NPR1, hits give low values",1.04
same,normalized growth,"locus YNL207W, strain RIO2, hits give low values",0.989
same,normalized growth,"locus YNL222W, strain SSU72, hits give low values",0.976
same,normalized growth,"locus YNL307C, strain MCK1 (second series), hits give low values",0.918
same,normalized growth,"locus YOL078W, strain AVO1, hits give low values",0.972
same,normalized growth,"locus YOL136C, strain PFK27, hits give low values",0.935
same,normalized growth,"locus YOR061W, strain CKA2, hits give low values",0.95
same,normalized growth,"locus YOR119C, strain RIO1, hits give low values",1.11
same,normalized growth,"locus YOR231W, strain MKK1, hits give low values",0.884
same,normalized growth,"locus YOR329C, strain SCD5, hits give low values",0.982
same,normalized growth,"locus YPL031C, strain PHO85, hits give low values",1.01
same,normalized growth,"locus YPL153C, strain RAD53, hits give low values",1.03
same,normalized growth,"locus YPL204W, strain HRR25, hits give low values",1.06
same,normalized growth,"locus YPL209C, strain IPL1, hits give low values",0.981
same,normalized growth,"locus YPL256C, strain CLN2, hits give low values",0.952
same,normalized growth,"locus YPR025C, strain CCL1, hits give low values",0.981
same,normalized growth,"locus YPR106W, strain ISR1, hits give low values",0.959
same,normalized growth,"locus YPR111W, strain DBF20, hits give low values",0.932
same,normalized growth,"strain NNK1, hits give low values",0.955
same,normalized growth,"strain TSCII, hits give low values",0.982
Cc1nn(C)c(C)c1[N+](=O)[O-],normalized growth,"locus YAL013W, strain DEP1, hits give low values",0.996
same,normalized growth,"locus YBR229C, strain ROT2, hits give low values",1.03
same,normalized growth,[1],0.992
same,normalized growth,"locus YDL134C, strain PPH21, hits give low values",1
same,normalized growth,"locus YDR150W, strain NUM1, hits give low values",0.939
same,normalized growth,"locus YEL061C, strain CIN8, hits give low values",1
same,normalized growth,"locus YGR078C, strain PAC10, hits give low values",0.999
same,normalized growth,"locus YGR229C, strain SMI1, hits give low values",1.01
same,normalized growth,[2],1.01
same,normalized growth,"locus YHR087W, strain rtc3, hits give low values",1.02
same,normalized growth,"locus YJR043C, strain POL32, hits give low values",0.997
same,normalized growth,"locus YJR075W, strain HOC1, hits give low values",0.988
same,normalized growth,"locus YKL190W, strain CNB1, hits give low values",1
same,normalized growth,"locus YLR039C, strain RIC1, hits give low values",0.998
same,normalized growth,"locus YLR058C, strain SHM2 (second series), hits give low values",1.01
same,normalized growth,"locus YLR085C, strain ARP6, hits give low values",1.02
same,normalized growth,"locus YLR262C, strain YPT6, hits give low values",0.993
same,normalized growth,"locus YML094W, strain GIM5, hits give low values",0.994
same,normalized growth,"locus YMR219W, strain ESC1, hits give low values",1.02
same,normalized growth,"locus YMR307W, strain GAS1, hits give low values",0.994
same,normalized growth,"locus YNL128W, strain TEP1, hits give low values",1.01
same,normalized growth,"locus YNL153C, strain GIM3, hits give low values",1
same,normalized growth,"locus YNL298W, strain CLA4 (second series), hits give low values",1.01
same,normalized growth,"locus YNL322C, strain KRE1, hits give low values",0.996
same,normalized growth,"locus YNR030W, strain Alg12, hits give low values",1.02
same,normalized growth,"locus YOL006C, strain TOP1, hits give low values",1.05
same,normalized growth,"locus YPL055C, strain LGE1, hits give low values",0.867
same,normalized growth,"locus YPL241C, strain CIN2, hits give low values",1
same,normalized growth,"locus YPR135W, strain CTF4, hits give low values",1.03
